Compounds with a hit are over-represented: about 1.8% of the library has one in this group of screens.
ABCB6 inh 2: human ABCB6 transporter inhibition. Q9NP58. K562-ABCB6 porphyrin accumulation, flow cytometry, 1 h; stronger effect = lower value. fluorescence ratio to DMSO, % at 10 µM. 360,000 compounds, 0.19% hits;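 active = fluorescence ratio to DMSO below 75%, the collection mean minus 3 SD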;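 also: signal is porphyrin accumulated inside mitochondria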
Target sequence (Q9NP58 whole entry, looked up): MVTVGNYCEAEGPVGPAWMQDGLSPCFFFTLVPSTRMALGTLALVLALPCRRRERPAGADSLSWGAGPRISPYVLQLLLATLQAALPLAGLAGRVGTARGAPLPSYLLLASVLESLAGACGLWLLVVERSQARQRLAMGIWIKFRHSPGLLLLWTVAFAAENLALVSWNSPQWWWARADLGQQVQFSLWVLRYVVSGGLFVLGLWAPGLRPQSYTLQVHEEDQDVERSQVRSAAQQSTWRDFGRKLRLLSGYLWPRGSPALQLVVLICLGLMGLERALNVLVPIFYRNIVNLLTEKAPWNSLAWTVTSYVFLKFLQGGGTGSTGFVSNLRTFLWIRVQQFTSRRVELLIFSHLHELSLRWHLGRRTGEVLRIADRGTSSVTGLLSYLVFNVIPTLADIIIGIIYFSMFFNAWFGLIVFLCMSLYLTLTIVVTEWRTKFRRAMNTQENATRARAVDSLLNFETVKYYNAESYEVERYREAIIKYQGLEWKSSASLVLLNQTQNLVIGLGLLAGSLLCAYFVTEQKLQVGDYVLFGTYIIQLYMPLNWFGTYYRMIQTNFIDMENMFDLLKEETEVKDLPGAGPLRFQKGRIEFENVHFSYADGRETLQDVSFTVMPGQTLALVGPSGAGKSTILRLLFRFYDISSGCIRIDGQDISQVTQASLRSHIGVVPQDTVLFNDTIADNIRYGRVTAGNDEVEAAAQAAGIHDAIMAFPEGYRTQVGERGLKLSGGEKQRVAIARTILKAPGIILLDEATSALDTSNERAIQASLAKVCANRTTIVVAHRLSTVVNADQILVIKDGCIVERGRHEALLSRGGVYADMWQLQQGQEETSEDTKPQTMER
Myeloid diff MLP: compounds promoting myeloid differentiation. 360,000 compounds, 1% hits. AID 624256. ER-HoxA9 myeloid progenitors, lysozyme-GFP differentiation, flow cytometry. calls only at 10 µM;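 active = normalized GFP-positive differentiation at or above the plate's own cutoff, the solvent-only control mean plus 3 SD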;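 also: cells exposed to compound for four days before flow analysis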
Exocytosis inh: blocks lytic granule exocytosis; inhibition, % at 10 µM; 360,000 compounds, 0.66% hits; TALL-104 LAMP-1 surface exposure, flow cytometry; cells stimulated with thapsigargin and PMA;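 active = inhibition above about 55%, limit read from the data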
ABCB6 blocker 1: inhibitors of human ABC transporter ABCB6 | ratio response (% of DMSO), % at 10 µM | 700 tested, under 10 active | shares compounds with ABCB6 inh 2 | AID 602430 | K562-ABCB6 porphyrin accumulation, flow cytometry, 1 h; stronger effect = lower value;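 active = repeat-averaged ratio response below 75% of DMSO, the collection mean minus 3 SD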;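 also: median porphyrin fluorescence at 575 nm with 488 nm excitation from mitochondria; lower ratio means less porphyrin signal so ABCB6 inhibition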
Of the large screens only hits and unclear results are named; the others gave an inactive call (follow-up assays come after a bar, where shown).

COc1ccccc1NC(=O)Cn1c([N+](=O)[O-])cnc1C	none
CC1(C(=O)NS(=O)(=O)c2ccccc2)CCN1C(=O)CCc1ccc(Cl)cc1Cl (stereo unspecified)	none | ABCB6 blocker 1 inactive
COc1c(CC=C(C)C)cc(C2CC(=O)c3c(O)cc(O)cc3O2)cc1CC=C(C)C (stereo unspecified)	none
CCOC(=O)N1CCN(S(=O)(=O)c2ccc(C(=O)Nc3sc4c(c3C(N)=O)CCN(CC)C4)cc2)CC1	ABCB6 inh 2 73.0 | ABCB6 blocker 1 inactive
COc1cccc(C(=O)Nc2cc(C(=O)NCc3ccc(C)cc3)ccc2N2CCC3(CC2)CC(c2cccc(Br)c2)=NO3)c1	none
O=C(CN1C(=O)COc2ccccc2C1=O)c1ccc2c(c1)OCCO2	none
Cc1ccc(S(=O)(=O)Cn2cnnn2)cc1	ABCB6 inh 2 60.0 | ABCB6 blocker 1 inactive
CCn1c(SCC(=O)c2ccccc2)nnc1-c1cccnc1	ABCB6 inh 2 71.0 | ABCB6 blocker 1 inactive
COC(=O)C1=C(C)N(Cc2ccccc2)C(=NCc2cccc(C(F)(F)F)c2)N[C@H]1c1cccc(C(F)(F)F)c1	Myeloid diff MLP inconclusive
O=c1ccn(Cc2ccccc2)c2ccccc12	ABCB6 inh 2 72 | ABCB6 blocker 1 inactive
CN1CCN(NC(=O)c2cc(Br)ccc2Cl)CC1	none
COc1cccc(NC(=O)c2sc3nc4n(c(=O)c3c2C)CCC4)c1	ABCB6 inh 2 24, Myeloid diff MLP inconclusive | ABCB6 blocker 1 inactive
CCN(Cc1ccccc1)S(=O)(=O)c1ccccc1Br	none
O=C1[C@@H](Oc2ccccc2)[C@@H](c2cccnc2)N1c1ccccc1	none
NNC(=O)COc1ccc(F)cc1	none
O=C(CSc1nnc(-c2ccc(F)cc2)o1)Nc1ccc(S(=O)(=O)N2CCCCCC2)cc1	ABCB6 inh 2 31 | ABCB6 blocker 1 inactive
CCN(CC(=O)Nc1ccc(OC)cc1)C(=O)C1CCN(C(=O)c2ccc(Cl)cc2)CC1	none
C/C(N)=C(/C#N)C(=O)COC(=O)C1CCN(S(=O)(=O)c2cccs2)CC1	none | ABCB6 blocker 1 inactive
COc1ccc(C(=O)N2CCN(c3ccccn3)CC2)cc1[N+](=O)[O-]	none
CCc1nc(SCC(=O)N2CCN(C(=O)c3ccco3)CC2)c2c3c(sc2n1)CCCC3	ABCB6 inh 2 28.0 | ABCB6 blocker 1 inactive
COc1ccc(S(=O)(=O)N(CC(=O)O)c2ccccn2)cc1	none
Cc1cccc(S(=O)(=O)NC(=O)C2(C)CCN2C(=O)Cc2ccc(C(C)(C)C)cc2)c1 (stereo unspecified)	none
CC1(C)Cc2c(C#N)c(N)n(-c3ccccc3)c(=S)c2CO1	none
Cn1nnnc1Sc1ncnc2scc(-c3ccc([N+](=O)[O-])cc3)c12	Myeloid diff MLP inconclusive
Cc1cc(C)c(C(=O)COC(=O)Cn2cnnn2)cc1C	none
Cc1ccc(/C=C2/Sc3ccc(C(=O)NCCN4CCOCC4)cc3NC2=O)cc1	none
COCc1nnc(NC(=O)c2c(-c3c(Cl)cccc3Cl)noc2C)s1	ABCB6 inh 2 67 | ABCB6 blocker 1 inactive
CCn1c(SCC#N)nc2c(c1=O)C1(CCCC1)Cc1ccccc1-2	ABCB6 inh 2 71 | ABCB6 blocker 1 inactive
CC(C)(C(=O)N1CCC1(C)C(=O)NS(=O)(=O)c1cccc(Cl)c1)c1ccccc1 (stereo unspecified)	none | ABCB6 blocker 1 inactive
COc1ccccc1OCC(=O)/C=C1/N(C)c2ccccc2C1(C)C	none
COc1ccc(OC)c(S(=O)(=O)Nc2cccc3ccccc23)c1	none
CC1(Cc2ccc(C(F)(F)F)o2)C(=O)Nc2cc(-c3ccc(F)cc3F)ccc21 (stereo unspecified)	none
O=C(c1ccc(COc2ccccc2Br)o1)N1N=C(C(F)F)CC1(O)C(F)F (stereo unspecified)	none | ABCB6 blocker 1 inactive
COc1ccc(S(=O)(=O)n2ccc(-c3ccc(OCCN(C)c4ccccn4)cc3)n2)cc1	ABCB6 inh 2 73 | ABCB6 blocker 1 inactive
Cc1cc2c(=Cc3ccc(N(C)C)cc3)c3ccccc3n2[n+]1C	none (no result: Myeloid diff MLP)
CN(C)S(=O)(=O)c1ccc(C(=O)NCCC(=O)N2CCCC2)cc1	ABCB6 inh 2 70.0 | ABCB6 blocker 1 inactive
NC(N)=Nc1nc(CSCC/C(N)=N/S(N)(=O)=O)cs1	ABCB6 inh 2 72 | ABCB6 blocker 1 inactive
CC(C)(C)c1ccc(CC(=O)N2CCC2(C)C(=O)NS(=O)(=O)c2ccccc2Cl)cc1 (stereo unspecified)	none | ABCB6 blocker 1 inactive
Cc1ccc(Cn2nnc3c(=O)[nH]c(C4CCN(C(=O)c5cccs5)CC4)nc32)cc1	none | ABCB6 blocker 1 inactive
Cc1nn(-c2ccccc2)c(N)c1Sc1ccccc1[N+](=O)[O-]	ABCB6 inh 2 46.0 | ABCB6 blocker 1 inactive
CCCc1ccc(OCCNC(=O)CC)cc1	none
Cc1ccc(-c2csc(NC(=O)CCNC(=O)c3ccccc3Cl)n2)cc1	none
CC(=O)Nc1c(C)ccc(CNC(=O)COc2cc(C)ccc2C)c1C	ABCB6 inh 2 72 | ABCB6 blocker 1 inactive
NC(=O)C(c1ccc(Cl)cc1)c1ccc(Sc2ccccc2)nn1 (stereo unspecified)	ABCB6 inh 2 73 | ABCB6 blocker 1 inactive
COc1cc(OC)cc(C(=O)N2CCN(c3ccc(N4CCOCC4)nn3)CC2)c1	none
Cc1cccc(C)c1NC(=O)CN1C(=O)NC(C)(C2CC2)C1=O (stereo unspecified)	none
Cc1onc(-c2c(F)cccc2Cl)c1C(=O)Nc1nnc(C(F)(F)F)s1	none
COc1ccc(NC(=O)CSc2nnc(-c3ccccn3)n2N)c(OC)c1	ABCB6 inh 2 73 | ABCB6 blocker 1 inactive
COc1ccc(NCc2nnc(-c3ccccc3)o2)cc1	none
Cc1nn(C)c(C(=O)Sc2ccccc2)c1[N+](=O)[O-]	none
O=S(=O)(NCc1ccccc1)c1ccc(Cl)cc1	none
Cc1ccc(S(=O)(=O)N2CC3=C(C2)C2CC2(C)C3)cc1 (stereo unspecified)	none
COc1ccc(CCNC(=O)C2CCCN(C(=O)c3ccc(Cl)cc3)C2)cc1 (stereo unspecified)	ABCB6 inh 2 73 | ABCB6 blocker 1 inactive
Cc1ccc(C(=O)CSc2nc3cc(S(=O)(=O)N4CCOCC4)ccc3o2)cc1	none
COc1cc(/C=C(\CC(=O)O)c2nc3ccccc3s2)ccc1OCC(=O)Nc1ccccc1F	none
O=C(c1cccs1)N1CCC(c2nc3c(nnn3Cc3cccc(Cl)c3)c(=O)[nH]2)CC1	none | ABCB6 blocker 1 inactive
COc1ccc(OC)c(C2=CC(=O)C[C@H](c3ccc(F)cc3)C2)c1	none
COc1ccc([C@H]2N[C@]3(CCCN(Cc4ccc(C(F)(F)F)cc4)C3=O)[C@H]3C(=O)N(Cc4ccccc4)C(=O)[C@@H]23)cc1	none
Cc1cc(C)c2c(N)c3cccc(C)c3nc2n1	Myeloid diff MLP inconclusive
CNC(=O)C1CC(=O)N(c2ccc(OCC(=O)Nc3ccccc3)cc2)C1 (stereo unspecified)	none
CC1(C(=O)NS(=O)(=O)c2ccccc2C(F)(F)F)CCN1C(=O)C1CCCCC1 (stereo unspecified)	ABCB6 inh 2 62.0 | ABCB6 blocker 1 inactive
O=C(NC1CCCC1)C(c1ccncc1)N(Cc1ccccc1)C(=O)Cc1cccs1 (stereo unspecified)	none
CCOc1ccc(C2Nc3ccccc3NC3=C2C(=O)CC(C)(C)C3)cc1OC (stereo unspecified)	ABCB6 inh 2 66 | ABCB6 blocker 1 inactive
Cc1c(-n2cc(C(=O)c3cc(Br)ccc3O)cc(C#N)c2=O)c(=O)n(-c2ccccc2)n1C	none
COc1ccc(C(=O)c2sc3nc(C)cc(-c4cccs4)c3c2N)cc1	none
CCOC(=O)C1CCCN(C(=O)c2cn(C)c3ccc(S(=O)(=O)N4CCCC4)cc3c2=O)C1 (stereo unspecified)	ABCB6 inh 2 57 | ABCB6 blocker 1 inactive
Cc1nc(N2CCN(c3ccccc3)CC2)nc2c1C(=O)CCC2	ABCB6 inh 2 55.0 | ABCB6 blocker 1 inactive
